Measured values taken from PubChem BioAssay (Tox21).
Values joined by “and” are separate entries in the source; they are usually repeats but may differ in a detail not shown here. Equal entries are not always repeated. Inconclusive results are not listed. Where a structure was tested more than once in an assay, its records may differ in their call. Active and inactive are the calls of the source. Unless noted, calls follow the shape of the dose curve; as a rule, active = well fitted curve in the direction sought with a large enough effect in the repeat runs; inconclusive = weak or mixed curves; inactive = no such curve, though single readings can be large; an effect the other way counts as inactive or inconclusive.

Experiments:
[1] = qHTS RealTime-Glo MT Cell Viability Assay in HEK293 cells - 0 hour (AID 1224880); also: top concentration of the series differs between compounds; nearly all actives have a fitted effect of over 45% in size
In short: (§1)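 Luminescence readout at each listed time point; HEK293, 600 cells/well, RealTime-Glo MT reagent added with cells; compounds pinned (23 nL in DMSO) after 5 h at 37 C; continuous culture at 37 C.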

[2] = A CellTox Green Cytotoxicity Assay to monitor cytotoxicity in HEK293 cells - 32 hour (AID 1224881); also: nearly all actives have a fitted effect of over 40% in size; also: potency is read from the fitted curve at half-maximal effect
In short: (§2)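 Read-out: fluorescence of a cell-impermeant cyanine dye staining DNA of dead cells, proportional to cytotoxicity. HEK293, 600 cells/well with reagent, compound (23 nL DMSO) added after 5 h; reads at 0, 8, 16, 24, 32, 40 h.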

[3] = A CellTox Green Cytotoxicity Assay to monitor cytotoxicity in HepG2 cells - 0 hour (AID 1224882); also: nearly all actives have a fitted effect of over 35% in size
In short: (§3)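 HepG2, 600 cells/well premixed w/ CellTox Green; 5 h settle, 37 C/5% CO2; pintool cpd add (DMSO); 37 C, 40 h; fluorescence read at 0, 8, 16, 24, 32, 40 h.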

[4] = A CellTox Green Cytotoxicity Assay to monitor cytotoxicity in HepG2 cells - 32 hour (AID 1224883); also: nearly all actives have a fitted effect of over 50% in size; also: potency is read from the fitted curve at half-maximal effect
In short: as §3

[5] = A CellTox Green Cytotoxicity Assay to monitor cytotoxicity in HEK293 cells - 8 hour (AID 1224884); also: nearly all actives have a fitted effect of over 35% in size
In short: as §2

[6] = qHTS RealTime-Glo MT Cell Viability Assay in HepG2 cells - 16 hour (AID 1224885); also: nearly all actives have a fitted effect of over 50% in size
In short: (§4)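 HepG2 suspension premixed with RealTime-Glo reagents is plated at 600 cells per well and left 5 h at 37 C/5% CO2. Compounds in DMSO then go in, and bioluminescence reflecting viable cell number is recorded over 40 h.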

[7] = qHTS RealTime-Glo MT Cell Viability Assay in HEK293 cells - 24 hour (AID 1224886); also: nearly all actives have a fitted effect of over 50% in size; also: potency is read from the fitted curve at half-maximal effect
In short: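 Reads taken at 0, 8, 16, 24, 32 and 40 h from the same wells. HEK293 cells (600/well) carried RealTime-Glo reagents from seeding, with compound added after a 5 h settle at 37 C.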

[8] = qHTS RealTime-Glo MT Cell Viability Assay in HEK293 cells - 8 hour (AID 1224887); also: nearly all actives have a fitted effect of over 50% in size; also: potency is read from the fitted curve at half-maximal effect
In short: as §1

[9] = A CellTox Green Cytotoxicity Assay to monitor cytotoxicity in HEK293 cells - 16 hour (AID 1224888); also: nearly all actives have a fitted effect of over 35% in size
In short: as §2

[10] = qHTS RealTime-Glo MT Cell Viability Assay in HepG2 cells - 0 hour (AID 1224889); also: nearly all actives have a fitted effect of over 50% in size
In short: as §4

[11] = A CellTox Green Cytotoxicity Assay to monitor cytotoxicity in HepG2 cells - 8 hour (AID 1224890); also: nearly all actives have a fitted effect of over 45% in size; also: potency is read from the fitted curve at half-maximal effect
In short: as §3

[12] = qHTS assay to identify small molecule antagonists of the estrogen receptor alpha (ER-alpha) signaling pathway using the BG1 cell line in the presence of 0.1 nM 17-beta-estradiol - cell viability counter screen (AID 1259241); also: nearly all actives have a fitted effect of over 40% in size
In short: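 Measures cytotoxicity alongside the ER-alpha antagonist readout: VM7Luc4E2 cells, charcoal-stripped serum, 0.1 nM 17beta-estradiol final, 22 hr compound incubation at 37C, CellTiter-Fluor fluorescence.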

[13] = qHTS assay to identify small molecule antagonists of the androgen receptor (AR) signaling pathway using the MDA cell line in the presence of 0.5 nM R1881 - cell viability counter screen (AID 1259242); also: nearly all actives have a fitted effect of over 45% in size
In short: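 Live-cell protease fluorescence, CellTiter-Fluor, 30 min at 37C. Cells: MDA-kb2, 3,000/well, preincubated 5 hr. Compounds plus 0.5 nM R1881 final, 16 hr, 37C, 0% CO2.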

[14] = qHTS assay to identify small molecule HDAC inhibitors (AID 1259364);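 also: wild-type HCT-116 cells with endogenous class I/II HDAC activity; top concentration of the series differs between compounds; nearly all actives have a fitted effect of over 45% in size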
In short: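 HCT-116 (wild type), 1,500 cells/well, overnight; compound 2 hr 37C 5% CO2; HDAC-Glo I/II reagent 30 min RT; luminescence readout.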

[15] = qHTS assay to identify small molecule HDAC inhibitors - cell viability counter screen (AID 1259365)
In short: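 Following a 2hr exposure of overnight-plated wild-type HCT-116 cells to DMSO-delivered compounds, CellTiter-Glo was added and luminescence recorded after 30min at room temperature.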

[16] = qHTS assay to identify small molecule agonists of the sonic hedgehog signaling (Shh) pathway - cell viability counter screen (AID 1259366); also: nearly all actives have a fitted effect of over 50% in size; also: potency is read from the fitted curve at half-maximal effect
In short: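 After a 4hr attachment at 37C, NIH/3T3 cells bearing an integrated Gli1-driven luciferase reporter were dosed with compounds. Treatment lasted 24hr, with the final hour including CellTiter-Fluor for a fluorescence viability measurement.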

[17] = qHTS assay to identify small molecule antagonists of the sonic hedgehog signaling (Shh) pathway - cell viability counter screen (AID 1259367); also: nearly all actives have a fitted effect of over 55% in size; also: potency is read from the fitted curve at half-maximal effect
In short: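 Fluorescence read-out (CellTiter-Fluor, 1 hr at 37C) taken after 23 hr compound treatment of 3T3 Gli1-Luc cells stimulated with conditioned medium. Cells were seeded at 2,000 per well and pre-incubated 4 hr.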

[18] = qHTS assay to identify small molecule agonists of the sonic hedgehog signaling (Shh) pathway (AID 1259368; calls by dose curve;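 also: NIH/3T3-derived 3T3Gli1-Luc cells carrying a stable Gli1-driven firefly luciferase reporter; series mostly up to about 92 µM; nearly all actives have a fitted effect of over 15% in size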)
In short: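 Read-out: firefly luciferase luminescence from a Gli1 response element reporter stably integrated in NIH/3T3-derived 3T3Gli1-Luc cells, measured 30 min at room temperature after reagent addition. Compound exposure lasted 24 hr at 37 C, 5% CO2.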

[19] = target: Estrogen receptor (Homo sapiens) (UniProt P03372); assay: qHTS assay to identify small molecule antagonists of the estrogen receptor alpha (ER-alpha) signaling pathway using the BG1 cell line in the presence of 0.1 nM 17-beta-estradiol (AID 1259244); also: nearly all actives have a fitted effect of over 50% in size; also: potency is read from the fitted curve at half-maximal effect
In short: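 Luminescence after ONE-Glo (30 min, room temperature) measured ERE-luciferase activity in VM7Luc4E2 cells treated 22 h with compound and 0.1 nM final 17beta-estradiol as stimulator.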

[20] = target: Androgen receptor (Homo sapiens) (UniProt P10275); assay: qHTS assay to identify small molecule antagonists of the androgen receptor (AR) signaling pathway using the MDA cell line in the presence of 0.5 nM R1881 (AID 1259243)
In short: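 MDA-kb2, MMTV-luc (AR/GR elements); 3,000 cells/well; cpd + 0.5 nM R1881 final; 16 hr 37C, 0% CO2; ONE-Glo 30 min RT; luminescence.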

Measured: Potency

Estrogen receptor (Homo sapiens), sequence (P03372 whole entry, looked up): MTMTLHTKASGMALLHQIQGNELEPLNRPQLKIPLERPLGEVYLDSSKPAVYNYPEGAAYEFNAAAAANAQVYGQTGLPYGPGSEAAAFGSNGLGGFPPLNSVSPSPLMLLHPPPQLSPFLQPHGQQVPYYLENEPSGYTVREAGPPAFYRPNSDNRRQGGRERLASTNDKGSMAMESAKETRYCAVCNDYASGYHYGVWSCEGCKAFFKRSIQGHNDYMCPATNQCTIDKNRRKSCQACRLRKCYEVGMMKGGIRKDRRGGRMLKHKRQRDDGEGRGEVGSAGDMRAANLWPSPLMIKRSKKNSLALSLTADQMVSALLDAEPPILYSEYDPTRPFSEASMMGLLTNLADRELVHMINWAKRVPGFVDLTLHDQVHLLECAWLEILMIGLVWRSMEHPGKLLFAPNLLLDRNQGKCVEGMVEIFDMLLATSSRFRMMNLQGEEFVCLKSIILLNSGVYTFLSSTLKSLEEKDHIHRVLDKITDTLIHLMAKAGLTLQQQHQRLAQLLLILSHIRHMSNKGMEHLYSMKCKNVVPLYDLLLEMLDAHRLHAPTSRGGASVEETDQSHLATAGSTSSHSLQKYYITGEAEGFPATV
Androgen receptor (Homo sapiens), sequence (P10275 whole entry, looked up): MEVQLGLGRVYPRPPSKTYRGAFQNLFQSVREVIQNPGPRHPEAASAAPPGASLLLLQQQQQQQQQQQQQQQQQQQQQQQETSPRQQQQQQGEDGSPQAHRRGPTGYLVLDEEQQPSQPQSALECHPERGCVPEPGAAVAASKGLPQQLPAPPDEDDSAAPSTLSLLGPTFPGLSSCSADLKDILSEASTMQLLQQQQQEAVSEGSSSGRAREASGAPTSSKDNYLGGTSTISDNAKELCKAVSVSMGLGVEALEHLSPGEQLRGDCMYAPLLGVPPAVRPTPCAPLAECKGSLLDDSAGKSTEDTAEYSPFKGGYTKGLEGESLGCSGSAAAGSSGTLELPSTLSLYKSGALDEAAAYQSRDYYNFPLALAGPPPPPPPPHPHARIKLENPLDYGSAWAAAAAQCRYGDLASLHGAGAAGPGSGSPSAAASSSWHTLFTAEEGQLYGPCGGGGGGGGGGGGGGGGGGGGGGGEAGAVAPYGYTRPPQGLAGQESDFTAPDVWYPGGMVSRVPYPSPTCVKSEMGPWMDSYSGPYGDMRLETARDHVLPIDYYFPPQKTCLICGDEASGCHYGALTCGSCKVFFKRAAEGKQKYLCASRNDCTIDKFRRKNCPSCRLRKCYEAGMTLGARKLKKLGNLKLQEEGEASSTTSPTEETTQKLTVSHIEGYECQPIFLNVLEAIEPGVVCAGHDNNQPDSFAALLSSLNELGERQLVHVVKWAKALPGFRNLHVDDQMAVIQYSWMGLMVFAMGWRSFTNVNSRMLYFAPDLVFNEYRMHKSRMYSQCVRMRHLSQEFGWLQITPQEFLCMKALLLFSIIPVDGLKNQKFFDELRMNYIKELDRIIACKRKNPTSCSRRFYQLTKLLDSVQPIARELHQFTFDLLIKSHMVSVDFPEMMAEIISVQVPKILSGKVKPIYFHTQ

CCN(CC)N=O
not listed: [19] | [20]
inactive: all other assays above

Nc1ccc(-c2ccccc2)cc1
7.11 µM (active) and inactive: [7]
not listed: [9] | [10] | [14] | [20]
inactive: all other assays above

Nc1ccc(Cl)c(Cl)c1
not listed: [14] | [19] | [20]
inactive: all other assays above

CCOC(=O)C(C)OC(=O)c1cc(Oc2ccc(C(F)(F)F)cc2Cl)ccc1[N+](=O)[O-] (stereo not drawn)
active: [8] 30.7 µM
30.7 µM (active) and inactive: [7]
not listed: [9] | [20]
inactive: all other assays above

CCC(C)(C)c1ccc(O)cc1
active: [2] 49.5 µM and 43.6 µM | [4] 44.1 µM and 38.9 µM and 21.3 µM
inactive and 43.6 µM (active): [11]
not listed: [9] | [20]
inactive: all other assays above

N#CCCCl
not listed: [9] | [10] | [14] | [19] | [20]
inactive: all other assays above

COP(=S)(OC)Oc1ccc([N+](=O)[O-])cc1
not listed: [9] | [10] | [20]
inactive: all other assays above

CCc1cccc(CC)c1N(COC)C(=O)CCl
active: [20] 23.5 µM and 27.3 µM | [19] 47 µM | [16] 27.3 µM | [17] 59.1 µM
not listed: [10]
inactive: all other assays above
